# Source: the supplement of paper PMC11732987, “Enantioselective OTUD7B fragment discovery through chemoproteomics screening and high-throughput optimisation” (Communications Chemistry, 2025)
# Unmarked numbers belong to inactive results.
# Legend:
# Assay in all cases: log2 ratio of Biotin-Ahx-Ub-VS probe labelling (compound/DMSO); higher = less target engagement, active = hit call of the paper (q ≤ 0.05, log2 ratio ≤ -1)
# Conditions in all cases: treatment time: 3 h
# [1] = compound: ClCC(=O)N[C@H]1CCCc2ccccc12
# How it was run: (§1)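 Average ratios of compound to vehicle were obtained by unpaired t-test. Beforehand, 495 µg samples of HEK293T lysate in buffer with protease inhibitors were treated in triplicate with compound over a concentration series or vehicle for 3 h, then with 0.5 µM final Biotin-Ahx-Ub-VS for 1 h. Labelled deubiquitinases were NeutrAvidin-enriched, digested and quantified label-free by diaPASEF LC-MS/MS in Spectronaut, normalised to the global median. Values are log2 and cover proteins with at least two unique peptides.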
# [2] = compound: CCC1N(CCc2cc(OC)c(Cl)cc12)C(=O)CCl
# How it was run: (§2)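 DUBs in HEK293T lysate were labelled with Biotin-Ahx-Ub-VS (0.5 µM final, 1 h) after a 3 h treatment with compound at 50 or 200 µM or with DMSO, done in triplicate on 495 µg of lysate per sample. NeutrAvidin-enriched proteins were digested with LysC and trypsin and run by diaPASEF LC-MS/MS. Median-normalised label-free quantities gave average base-two log ratios of compound to DMSO by unpaired t-test, restricted to proteins with at least 2 unique peptides.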
# [3] = compound: CCCC1N(CCc2cc(OC)c(OC)cc12)C(=O)CCl
# How it was run: as §2
# [4] = compound: CCC1N(CCc2sccc12)C(=O)CCl
# How it was run: as §2
# [5] = compound: CN1c2ccccc2C(CS1(=O)=O)NC(=O)CCl
# How it was run: as §2
# [6] = compound: Cl.ClCC(=O)N1CCc2ncncc2C1
# How it was run: as §2
# [7] = compound: Cl.Cn1ncc2C(CCCc12)NC(=O)CCl
# How it was run: as §2
# [8] = compound: ClCC(=O)NC1CCOc2ccccc12
# How it was run: as §2
# [9] = compound: ClCC(=O)NC1CCCc2ccccc12
# How it was run: as §1
# [10] = compound: ClCC(=O)N[C@@H]1CCCc2ccccc12
# How it was run: as §1
# UniProt Q92905, sequence (Q92905 whole entry, looked up): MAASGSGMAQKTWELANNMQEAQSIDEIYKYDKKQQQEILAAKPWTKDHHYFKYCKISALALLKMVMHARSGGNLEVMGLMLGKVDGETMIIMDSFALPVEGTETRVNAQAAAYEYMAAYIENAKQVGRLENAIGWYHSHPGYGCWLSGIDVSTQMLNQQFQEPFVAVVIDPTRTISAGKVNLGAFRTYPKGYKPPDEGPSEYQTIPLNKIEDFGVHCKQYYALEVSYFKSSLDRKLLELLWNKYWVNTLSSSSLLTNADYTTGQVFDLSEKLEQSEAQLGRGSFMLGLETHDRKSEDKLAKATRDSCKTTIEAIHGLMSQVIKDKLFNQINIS
# UniProt Q8TE49, sequence (Q8TE49 whole entry): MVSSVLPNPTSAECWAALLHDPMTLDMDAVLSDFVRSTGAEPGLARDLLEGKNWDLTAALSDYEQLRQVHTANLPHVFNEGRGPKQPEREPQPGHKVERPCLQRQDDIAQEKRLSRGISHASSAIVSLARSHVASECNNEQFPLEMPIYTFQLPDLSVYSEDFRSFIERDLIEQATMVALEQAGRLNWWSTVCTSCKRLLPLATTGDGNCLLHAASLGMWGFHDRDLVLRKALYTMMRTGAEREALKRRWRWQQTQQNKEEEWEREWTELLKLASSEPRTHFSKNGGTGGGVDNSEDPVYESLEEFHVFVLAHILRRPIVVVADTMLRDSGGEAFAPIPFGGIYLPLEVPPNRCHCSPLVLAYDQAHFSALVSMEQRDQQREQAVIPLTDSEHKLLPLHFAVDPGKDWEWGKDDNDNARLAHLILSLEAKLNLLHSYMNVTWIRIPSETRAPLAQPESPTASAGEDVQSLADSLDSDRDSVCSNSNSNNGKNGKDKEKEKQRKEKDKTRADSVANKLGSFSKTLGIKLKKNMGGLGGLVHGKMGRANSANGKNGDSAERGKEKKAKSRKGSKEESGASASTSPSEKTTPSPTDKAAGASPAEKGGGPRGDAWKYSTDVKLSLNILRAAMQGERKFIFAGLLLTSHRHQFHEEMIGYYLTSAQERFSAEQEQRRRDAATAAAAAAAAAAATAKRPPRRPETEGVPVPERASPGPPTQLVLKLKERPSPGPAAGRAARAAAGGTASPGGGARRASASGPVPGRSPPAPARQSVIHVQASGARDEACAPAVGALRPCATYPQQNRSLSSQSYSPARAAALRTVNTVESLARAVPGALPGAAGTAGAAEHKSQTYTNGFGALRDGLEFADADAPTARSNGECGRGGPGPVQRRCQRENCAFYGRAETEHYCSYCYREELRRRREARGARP
target,measurement,setting,value
UniProt Q8TE49,log2 ratio of Biotin-Ahx-Ub-VS probe labelling,[1]; compound concentration: 3.13uM,-1.78 (active)
same,log2 ratio of Biotin-Ahx-Ub-VS probe labelling,[1]; compound concentration: 6.25uM,-1.41 (active)
same,log2 ratio of Biotin-Ahx-Ub-VS probe labelling,[1]; compound concentration: 12.5uM,-0.835
same,log2 ratio of Biotin-Ahx-Ub-VS probe labelling,[1]; compound concentration: 25uM,-2.19 (active)
same,log2 ratio of Biotin-Ahx-Ub-VS probe labelling,[1]; compound concentration: 50uM,-2.93 (active)
same,log2 ratio of Biotin-Ahx-Ub-VS probe labelling,[1]; compound concentration: 100uM,-3.39 (active)
same,log2 ratio of Biotin-Ahx-Ub-VS probe labelling,[1]; compound concentration: 200uM,-3.55 (active)
same,log2 ratio of Biotin-Ahx-Ub-VS probe labelling,[2]; compound concentration: 50uM,0.126
same,log2 ratio of Biotin-Ahx-Ub-VS probe labelling,[2]; compound concentration: 200uM,-1.15 (active)
same,log2 ratio of Biotin-Ahx-Ub-VS probe labelling,[3]; compound concentration: 50uM,-0.481
same,log2 ratio of Biotin-Ahx-Ub-VS probe labelling,[3]; compound concentration: 200uM,-1.23
COPS5 (UniProt Q92905),log2 ratio of Biotin-Ahx-Ub-VS probe labelling,[4]; compound concentration: 50uM,-0.164
same,log2 ratio of Biotin-Ahx-Ub-VS probe labelling,[4]; compound concentration: 200uM,0.0997
same,log2 ratio of Biotin-Ahx-Ub-VS probe labelling,[5]; compound concentration: 50uM,-0.182
same,log2 ratio of Biotin-Ahx-Ub-VS probe labelling,[5]; compound concentration: 200uM,0.168
same,log2 ratio of Biotin-Ahx-Ub-VS probe labelling,[6]; compound concentration: 50uM,-0.296
same,log2 ratio of Biotin-Ahx-Ub-VS probe labelling,[6]; compound concentration: 200uM,-0.179
same,log2 ratio of Biotin-Ahx-Ub-VS probe labelling,[7]; compound concentration: 50uM,-0.177
same,log2 ratio of Biotin-Ahx-Ub-VS probe labelling,[7]; compound concentration: 200uM,-0.131
same,log2 ratio of Biotin-Ahx-Ub-VS probe labelling,[8]; compound concentration: 50uM,0.175
same,log2 ratio of Biotin-Ahx-Ub-VS probe labelling,[8]; compound concentration: 200uM,-0.0253
same,log2 ratio of Biotin-Ahx-Ub-VS probe labelling,[9]; compound concentration: 0.78uM,0.0364
same,log2 ratio of Biotin-Ahx-Ub-VS probe labelling,[9]; compound concentration: 1.56uM,-0.0289
same,log2 ratio of Biotin-Ahx-Ub-VS probe labelling,[9]; compound concentration: 3.13uM,-0.0264
same,log2 ratio of Biotin-Ahx-Ub-VS probe labelling,[9]; compound concentration: 6.25uM,0.0604
same,log2 ratio of Biotin-Ahx-Ub-VS probe labelling,[9]; compound concentration: 12.5uM,-0.134
same,log2 ratio of Biotin-Ahx-Ub-VS probe labelling,[9]; compound concentration: 25uM,-0.0881
same,log2 ratio of Biotin-Ahx-Ub-VS probe labelling,[9]; compound concentration: 50uM,-0.183
same,log2 ratio of Biotin-Ahx-Ub-VS probe labelling,[9]; compound concentration: 100uM,-0.315
same,log2 ratio of Biotin-Ahx-Ub-VS probe labelling,[9]; compound concentration: 200uM,-0.041
same,log2 ratio of Biotin-Ahx-Ub-VS probe labelling,[10]; compound concentration: 0.78uM,-0.237
same,log2 ratio of Biotin-Ahx-Ub-VS probe labelling,[10]; compound concentration: 1.56uM,-0.152
same,log2 ratio of Biotin-Ahx-Ub-VS probe labelling,[10]; compound concentration: 3.13uM,-0.15
same,log2 ratio of Biotin-Ahx-Ub-VS probe labelling,[10]; compound concentration: 6.25uM,0.209
same,log2 ratio of Biotin-Ahx-Ub-VS probe labelling,[10]; compound concentration: 12.5uM,-0.0611
same,log2 ratio of Biotin-Ahx-Ub-VS probe labelling,[10]; compound concentration: 25uM,-0.26
same,log2 ratio of Biotin-Ahx-Ub-VS probe labelling,[10]; compound concentration: 50uM,-0.29
same,log2 ratio of Biotin-Ahx-Ub-VS probe labelling,[10]; compound concentration: 100uM,-0.155
same,log2 ratio of Biotin-Ahx-Ub-VS probe labelling,[10]; compound concentration: 200uM,0.052
same,log2 ratio of Biotin-Ahx-Ub-VS probe labelling,[1]; compound concentration: 0.78uM,-0.209
same,log2 ratio of Biotin-Ahx-Ub-VS probe labelling,[1]; compound concentration: 1.56uM,0.0351
same,log2 ratio of Biotin-Ahx-Ub-VS probe labelling,[1]; compound concentration: 3.13uM,-0.059
same,log2 ratio of Biotin-Ahx-Ub-VS probe labelling,[1]; compound concentration: 6.25uM,-0.0717
same,log2 ratio of Biotin-Ahx-Ub-VS probe labelling,[1]; compound concentration: 12.5uM,0.171
same,log2 ratio of Biotin-Ahx-Ub-VS probe labelling,[1]; compound concentration: 25uM,0.148
same,log2 ratio of Biotin-Ahx-Ub-VS probe labelling,[1]; compound concentration: 50uM,-0.0575
same,log2 ratio of Biotin-Ahx-Ub-VS probe labelling,[1]; compound concentration: 100uM,0.0499
same,log2 ratio of Biotin-Ahx-Ub-VS probe labelling,[1]; compound concentration: 200uM,-0.0918
same,log2 ratio of Biotin-Ahx-Ub-VS probe labelling,[2]; compound concentration: 50uM,0.0938
same,log2 ratio of Biotin-Ahx-Ub-VS probe labelling,[2]; compound concentration: 200uM,0.311
same,log2 ratio of Biotin-Ahx-Ub-VS probe labelling,[3]; compound concentration: 50uM,-0.111
same,log2 ratio of Biotin-Ahx-Ub-VS probe labelling,[3]; compound concentration: 200uM,0.0826
